20 compounds from PubChem BioAssay (Tox21) can be followed below.

The nature of assay [1]: A CellTox Green Cytotoxicity Assay to monitor cytotoxicity in HepG2 cells - 8 hour (AID 1224890). Also: nearly all actives have a fitted effect of over 45% in size. The method in brief: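 Nonlytic assay: viable cells exclude the dye, so fluorescence scales with cell death. HepG2 at 600 cells/well, compounds added after 5 h, signal read across 40 h.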
The nature of assay [2]: qHTS assay to identify small molecule antagonists of the estrogen receptor alpha (ER-alpha) signaling pathway using the BG1 cell line in the presence of 0.1 nM 17-beta-estradiol - cell viability counter screen (AID 1259241). Also: nearly all actives have a fitted effect of over 40% in size. In outline: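 Cells were plated and left 24 hr, compounds in DMSO were pinned in, 17beta-estradiol was added to 0.1 nM final, and after 22 hr CellTiter-Fluor reagent was added for 30 min before fluorescence was read.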
Background: qHTS replaces the single test concentration by a dilution series.

Assay [3] in a line: qHTS assay to identify small molecule antagonists of the androgen receptor (AR) signaling pathway using the MDA cell line in the presence of 0.5 nM R1881 - cell viability counter screen (AID 1259242). Also: nearly all actives have a fitted effect of over 45% in size. The method in brief:
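R1881 at 0.5 nM final stimulated MDA-kb2 cells during 16 hr compound treatment at 37C. Cytotoxicity read: CellTiter-Fluor fluorescence after 30 min.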

Assay [4] concerns the target Androgen receptor (Homo sapiens) (UniProt P10275). In words: qHTS assay to identify small molecule antagonists of the androgen receptor (AR) signaling pathway using the MDA cell line in the presence of 0.5 nM R1881 (AID 1259243). Also: nearly all actives have a fitted effect of over 50% in size. Also: potency is read from the fitted curve at half-maximal effect. In outline: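 We exposed MDA-kb2 cells to compounds under 0.5 nM R1881 stimulation for 16 hr at 37C and quantified MMTV-driven luciferase by luminescence.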

The target of assay [5] is Estrogen receptor (Homo sapiens) (UniProt P03372). In words: qHTS assay to identify small molecule antagonists of the estrogen receptor alpha (ER-alpha) signaling pathway using the BG1 cell line in the presence of 0.1 nM 17-beta-estradiol (AID 1259244). Also: nearly all actives have a fitted effect of over 50% in size. In outline:
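VM7Luc4E2; 4xERE-luciferase; 0.1 nM E2 final; 22 h co-incubation, 37C; ONE-Glo luminescence after 30 min at room temperature.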

Assay [6] can be described thus: qHTS assay to identify small molecule phospholipidosis (PLD) inducers (AID 1259344; active = well fitted curve in the direction sought with a large enough effect; an effect the other way counts as inactive or inconclusive). In outline:
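HepG2 cells grown on collagen I take up LipidTOX Red while exposed to compound for 24 h; after fixation they are imaged at 20x and pit metrics are extracted.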

Assay [7] is described as follows: qHTS assay to identify small molecule HDAC inhibitors (AID 1259364). Also: potency is read from the fitted curve at half-maximal effect.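 Also: wild-type HCT-116 cells with endogenous class I/II HDAC activity; nearly all actives have a fitted effect of over 45% in size.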 The method in brief:
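Relative class I and II HDAC activity is taken from the luminogenic signal in HCT-116 cells, with compound exposure 2 hr and reagent development 30 min at room temperature.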

Assay [8] is described as follows: qHTS assay to identify small molecule HDAC inhibitors - cell viability counter screen (AID 1259365). Also: series mostly up to about 92 µM; nearly all actives have a fitted effect of over 50% in size. In outline:
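Counter screen in wild-type HCT-116 cells: compounds dissolved in DMSO are pin-transferred onto overnight-plated cells and left 2hr at 37C. ATP-based CellTiter-Glo luminescence then measures viable cells.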

Assay [9] is described as follows: qHTS assay to identify small molecule agonists of the sonic hedgehog signaling (Shh) pathway - cell viability counter screen (AID 1259366). Also: nearly all actives have a fitted effect of over 50% in size. Also: potency is read from the fitted curve at half-maximal effect. In outline:
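Cells are plated at 2,000 per well and left 4hr at 37C, 5% CO2 before compound addition. After 23hr of treatment, CellTiter-Fluor reagent is added for 1hr at 37C and fluorescence is measured.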

Assay [10] can be described thus: qHTS assay to identify small molecule antagonists of the sonic hedgehog signaling (Shh) pathway - cell viability counter screen (AID 1259367). Also: nearly all actives have a fitted effect of over 55% in size. Also: potency is read from the fitted curve at half-maximal effect. The method in brief: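 After a 4 hr settling period, 3T3 Gli1-Luc cells were treated with DMSO-dissolved chemicals and conditioned medium, kept 24 hr at 37C in 5% CO2, and assayed for viability by CellTiter-Fluor fluorescence following 1 hr reagent incubation.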

Several values for one entry are separate records, joined by “and”; a condition that tells them apart may be missing. Equal entries are not always repeated. Results filed as inconclusive are left out. Some structures have more than one record in an assay (separate samples or runs), and their calls can disagree. Activity calls are given as the source filed them. Unless noted, calls follow the shape of the dose curve; as a rule, active = well fitted curve in the direction sought with a large enough effect in the repeat runs; inconclusive = weak or mixed curves; inactive = no such curve, though single readings can be large; an effect the other way counts as inactive or inconclusive.

Estrogen receptor (Homo sapiens), sequence (P03372 whole entry, looked up): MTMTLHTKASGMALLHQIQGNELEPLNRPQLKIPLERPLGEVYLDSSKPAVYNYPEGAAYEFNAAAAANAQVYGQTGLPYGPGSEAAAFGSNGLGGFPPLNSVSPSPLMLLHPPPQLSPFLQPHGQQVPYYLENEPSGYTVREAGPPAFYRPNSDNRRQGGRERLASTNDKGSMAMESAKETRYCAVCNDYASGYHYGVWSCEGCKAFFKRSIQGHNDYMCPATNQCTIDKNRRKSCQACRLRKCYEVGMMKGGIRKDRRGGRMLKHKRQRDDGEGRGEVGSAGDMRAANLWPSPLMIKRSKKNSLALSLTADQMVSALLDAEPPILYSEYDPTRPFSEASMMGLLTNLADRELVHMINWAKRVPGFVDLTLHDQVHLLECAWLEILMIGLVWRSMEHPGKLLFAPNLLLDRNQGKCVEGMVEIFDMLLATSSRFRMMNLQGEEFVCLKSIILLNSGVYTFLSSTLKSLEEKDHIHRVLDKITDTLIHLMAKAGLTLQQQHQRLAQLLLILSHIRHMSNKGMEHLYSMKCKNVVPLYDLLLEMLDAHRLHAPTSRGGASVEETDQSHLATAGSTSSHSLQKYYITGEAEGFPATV
Androgen receptor (Homo sapiens), sequence (P10275 whole entry, looked up): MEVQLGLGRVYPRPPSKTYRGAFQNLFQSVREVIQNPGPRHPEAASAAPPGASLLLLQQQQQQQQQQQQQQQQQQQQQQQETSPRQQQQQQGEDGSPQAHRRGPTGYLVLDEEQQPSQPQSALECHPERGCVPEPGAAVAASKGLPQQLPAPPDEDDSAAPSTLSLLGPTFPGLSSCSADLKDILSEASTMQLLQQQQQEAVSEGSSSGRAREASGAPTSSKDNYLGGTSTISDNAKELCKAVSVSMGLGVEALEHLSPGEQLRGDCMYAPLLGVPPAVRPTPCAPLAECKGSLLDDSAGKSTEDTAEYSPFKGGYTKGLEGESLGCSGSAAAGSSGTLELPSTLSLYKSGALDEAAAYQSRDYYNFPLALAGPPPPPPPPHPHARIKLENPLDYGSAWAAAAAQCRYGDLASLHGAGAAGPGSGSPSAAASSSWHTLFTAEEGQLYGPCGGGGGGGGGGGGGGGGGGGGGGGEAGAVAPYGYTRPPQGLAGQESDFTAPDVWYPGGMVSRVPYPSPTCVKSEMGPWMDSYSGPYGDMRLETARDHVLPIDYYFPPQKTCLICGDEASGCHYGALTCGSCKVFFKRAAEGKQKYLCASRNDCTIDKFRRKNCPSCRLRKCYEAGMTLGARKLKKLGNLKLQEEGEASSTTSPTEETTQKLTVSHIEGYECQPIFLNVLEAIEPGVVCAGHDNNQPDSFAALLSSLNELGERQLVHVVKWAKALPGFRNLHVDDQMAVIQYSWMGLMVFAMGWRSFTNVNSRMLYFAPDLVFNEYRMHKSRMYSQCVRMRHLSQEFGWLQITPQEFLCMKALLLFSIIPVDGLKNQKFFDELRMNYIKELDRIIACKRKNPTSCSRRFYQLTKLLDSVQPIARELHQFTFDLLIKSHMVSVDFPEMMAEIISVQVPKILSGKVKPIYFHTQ

Consider `COc1cc(C=O)ccc1O`, for which the Potency result in assay [1], in assay [2], in assay [3], in assay [4], in assay [5] and in assay [6] was “inactive” throughout. Moreover, the Potency entry in [7], in assay [9] and in assay [10] was “inactive” each time. In addition, in assay [8], the call was inactive.
As for `O=C1OC(c2ccc(O)cc2)(c2ccc(O)cc2)c2ccccc21`, the Potency result in assay [1], in [2], in assay [3], in [6], in assay [7] and in [9] was “inactive” each time. In addition, the Potency is 48.6 µM (active) and inactive in assay [4]; 54.1 µM (active) and inactive in assay [10]. In addition, the compound was classed as inactive in assay [8].
As for `CC(=O)Oc1ccccc1C(=O)O`, the Potency result in [1], in assay [2], in assay [3], in assay [4], in [5] and in [6] was “inactive” each time. The Potency entry in assay [7], in [9] and in assay [10] was “inactive” each time.
For the compound `C=CCOC(=O)CC(C)C`, the Potency entry in assay [1], in assay [2], in assay [3], in [5], in assay [7] and in assay [9] was “inactive” each time. The Potency result in assay [10] was “inactive”. In [8], the compound was classed as inactive.
With `O=C(O)CCCCC1CCSS1` (configuration not stated), the Potency result in assay [1], in [2], in [3], in [5], in assay [6] and in assay [7] was “inactive” each time. Besides, the Potency entry in assay [9] and in assay [10] was “inactive” in each case.
`OC[C@@H](O)[C@@H](O)[C@H](O)[C@H](O)CO`: the Potency result in assay [1], in assay [2], in assay [3], in assay [5], in assay [6] and in assay [7] was “inactive” throughout. For the same compound, the Potency result in [9] and in [10] was “inactive” each time.
Turning to `COc1ccc(O)cc1`, the Potency entry in assay [1], in [2], in assay [3], in assay [4], in [6] and in [7] was “inactive” throughout. Moreover, the Potency result in assay [9] and in assay [10] was “inactive” in each case. The result in assay [8] was inactive.
As to `CC1=NN(c2ccccc2)C(=O)C1`, the Potency result in [1], in assay [2], in assay [3], in assay [5], in assay [6] and in assay [7] was “inactive” in each case. Moreover, the Potency entry in assay [9] and in assay [10] was “inactive” each time. For the same compound, the compound was called inactive in [8].
For the compound `C[C@]12C[C@H](O)[C@H]3[C@@H](CCC4=CC(=O)CC[C@@]43C)[C@@H]1CC[C@@H]2C(=O)CO`, the Potency entry in [1], in assay [2], in [3], in assay [5], in assay [6] and in assay [7] was “inactive” each time. The Potency entry in [9] and in [10] was “inactive” each time.
For `CCn1cc(C(=O)O)c(=O)c2ccc(C)nc21`, the Potency result in assay [1], in [2], in assay [3], in assay [5], in [6] and in [7] was “inactive” throughout. Also, the Potency result in assay [9] and in assay [10] was “inactive” throughout.
Take `COc1ccc(C(=O)c2ccccc2)c(O)c1`: the Potency result in assay [1], in assay [2], in [3], in assay [5], in assay [6] and in assay [7] was “inactive” in each case. In addition, the Potency entry in assay [9] and in assay [10] was “inactive” in each case. Also, the Potency in assay [4] is 15.1 µM (active) and 27.3 µM (active) and 21.1 µM (active). Also, the call in [8] was inactive.
On to `C/C=C/c1ccc(O)c(OC)c1`, for which the Potency entry in [1], in assay [2], in assay [3], in [5], in [6] and in [7] was “inactive” in each case. For the same compound, the Potency entry in assay [9] and in assay [10] was “inactive” in each case. Moreover, in assay [8], the call was inactive.
Regarding `Cc1ccc(O)c(-n2nc3ccccc3n2)c1`, the Potency entry in [1], in assay [2], in assay [3], in assay [5], in assay [6] and in assay [10] was “inactive” in each case. Also, the Potency is 1.08 µM (active) and 2.17 µM (active) and 1.5 µM (active) in assay [7]; 60.6 µM (active) and inactive in assay [9]. In assay [8], the result was inactive.
`CN/C(=C\[N+](=O)[O-])NCCSCc1ccc(CN(C)C)o1`: the Potency entry in [1], in assay [2], in assay [3], in assay [5], in assay [6] and in [7] was “inactive” each time. In addition, the Potency result in assay [9] and in [10] was “inactive” in each case.
`CC(C)(C)NCC(O)c1ccc(O)c(CO)c1` (configuration not stated): the Potency entry in [1], in assay [2], in assay [3], in assay [5], in assay [6] and in [7] was “inactive” each time. The Potency result in assay [9] and in assay [10] was “inactive” throughout. In addition, in assay [8], the result was inactive.
As for `COC1=CC(=O)C[C@@H](C)[C@]12Oc1c(Cl)c(OC)cc(OC)c1C2=O`, the Potency entry in assay [1], in assay [2], in [3], in [5], in [6] and in [7] was “inactive” throughout. For the same compound, the Potency result in assay [9] and in assay [10] was “inactive” in each case.
On to `NC(=O)N1c2ccccc2C=Cc2ccccc21`, for which the Potency result in assay [1], in [2], in [3], in assay [5], in assay [6] and in assay [7] was “inactive” in each case. Moreover, the Potency entry in assay [9] and in assay [10] was “inactive” throughout. In [8], the result was inactive.
Turning to `COC(=O)c1ccc(C=O)cc1`, the Potency result in assay [1], in assay [2], in assay [3], in assay [5], in assay [7] and in assay [9] was “inactive” each time. Besides, the Potency result in assay [10] is “inactive”. The compound was called inactive in assay [8].
As to `CCCCCCCCCCCCCCCCCC(=O)OCC(O)CO` (configuration not stated), the Potency entry in [1], in assay [2], in [3], in assay [5], in assay [6] and in [7] was “inactive” throughout. Also, the Potency result in assay [9] and in assay [10] was “inactive” in each case.
For the compound `Oc1cccc(O)c1`, the Potency result in [1], in assay [2], in assay [3], in assay [5], in [6] and in assay [7] was “inactive” in each case. Further, the Potency result in [9] and in [10] was “inactive” each time.
